From PubChem BioAssay (NCI) come the findings set out here.

A short description of test [1]: NCI Yeast Anticancer Drug Screen. Data for the rad50 strain (AID 155).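 Also: 0% = growth of vehicle-only cultures of the same strain.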 Particulars: S. cerevisiae rad50 strain growth inhibition, active compounds read high. The method in brief:
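Genetically altered yeast (DNA repair pathway); compound treatment; growth inhibition vs vehicle ctrl.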

Test [2] is described as follows: NCI Yeast Anticancer Drug Screen. Data for the mec2-1 strain (AID 157). Particulars: S. cerevisiae mec2-1 strain, active compounds read high. The method in brief:
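Growth inhibition is read against vehicle-treated controls after compound exposure of the mec2-1 yeast strain, which is defective in DNA damage repair or cell cycle control.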

A short description of test [3]: NCI Yeast Anticancer Drug Screen. Data for the sgs1 mgt1 strain (AID 161).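 Also: 0% = growth of cultures given vehicle only.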 To be noted: S. cerevisiae sgs1 mgt1 strain, active compounds read high. The method in brief:
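Percent growth inhibition was derived by comparing compound-exposed mutant yeast with vehicle-exposed cultures. The strain carries alterations in DNA damage repair.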

A short description of test [4]: NCI Yeast Anticancer Drug Screen. Data for the cln2 rad14 strain (AID 165).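 Also: 0% = growth equal to vehicle treated cultures.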 To be noted: S. cerevisiae cln2 rad14 strain, active compounds read high. The method in brief:
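Growth inhibition, relative to vehicle-treated controls, is the read-out. The test organism is a yeast strain with defined genetic alterations, cln2 rad14.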

The nature of test [5]: NCI Yeast Anticancer Drug Screen. Data for the bub3 strain (AID 167). To be noted: S. cerevisiae bub3 mutant strain, active compounds read high. Put shortly: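 Yeast carrying a defined mutation is treated with each compound, and growth is compared with that of vehicle-exposed cells to give inhibition.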
A short description of test [6]: NCI Yeast Anticancer Drug Screen. Data for the mlh1 rad18 strain (AID 175). To be noted: S. cerevisiae mlh1 rad18 strain growth inhibition, active compounds read high. Put shortly: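 Cells of a genetically altered yeast strain, deficient in DNA damage repair, were treated with compound. Their growth was then compared with that of vehicle-treated cultures to give inhibition.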

Where [7] appears, read: at 5.0 µM (retest, dose inferred, filed as 0.5).
Setting [8] is: at 50.0 µM (retest, dose inferred, filed as 5.0).

About 79,000 compounds went through this panel and 15% of them were active in at least one assay; those are over-represented in the sample as a whole. A number with no mark means an inactive call. Activity calls are given as the source filed them. Rule as the data show it: active = growth inhibition above about 70%; inactive = the rest.

Consider `COC(=O)C(=O)C(C(=O)C(=O)Nc1ccc(C)cc1C)c1nc2ccccc2[nH]c1=O` (configuration not stated), for which the growth inhibition was 21% in test [1] (setting [7]); 21% in test [1] (setting [8]); 17% in test [1] (at 50.0 µM); 8% in test [2] (setting [7]); 8% in test [2] (setting [8]); 20.8% in test [2] (at 50.0 µM). The growth inhibition in test [3] (setting [7]) was -2%; in test [3] (setting [8]), -2%; in test [3] (at 50.0 µM), 39.2%; in test [4] (setting [7]) it was 5%; in test [4] (setting [8]), 5%; in test [4] (at 50.0 µM) it was -57.3%. For the same molecule, the growth inhibition was -6% in test [5] (setting [7]); -6% in test [5] (setting [8]); 34% in test [5] (at 50.0 µM); 7% in test [6] (setting [7]); 7% in test [6] (setting [8]); 49.8% in test [6] (at 50.0 µM).
For the molecule `CC(=O)N(C1=CC(=O)c2ccccc2C1=O)c1ccc(Cl)cc1`, the growth inhibition in test [1] (setting [7]) was 95% (active); in test [1] (setting [8]), 97% (active); in test [1] (at 50.0 µM), 96.7% (active); in test [2] (setting [7]) it was 92% (active); in test [2] (setting [8]), 98% (active); in test [2] (at 50.0 µM), 95% (active). The growth inhibition in test [3] (setting [7]) was 95% (active); in test [3] (setting [8]), 97% (active); in test [3] (at 50.0 µM), 95.2% (active); in test [4] (setting [7]), 52%; in test [4] (setting [8]), 98% (active); in test [4] (at 50.0 µM), 90.8% (active). Besides, the growth inhibition in test [5] (setting [7]) was 89% (active); in test [5] (setting [8]) it was 98% (active); in test [5] (at 50.0 µM), 90.5% (active); in test [6] (setting [7]) it was 92% (active); in test [6] (setting [8]), 98% (active); in test [6] (at 50.0 µM), 93.5% (active).
`CCCN(CCC)C(=O)c1cccc2ccccc12`: the growth inhibition in test [1] (setting [7]) was 3%; in test [1] (setting [8]), 7%; in test [1] (at 50.0 µM), 6.8%; in test [2] (setting [7]) it was 4%; in test [2] (setting [8]) it was 6%; in test [2] (at 50.0 µM), -19.1%. Moreover, the growth inhibition in test [3] (setting [7]) was 1%; in test [3] (setting [8]), 9%; in test [3] (at 50.0 µM), 44.5%; in test [4] (setting [7]), 3%; in test [4] (setting [8]) it was 22%; in test [4] (at 50.0 µM), -1.9%. Moreover, the growth inhibition in test [5] (setting [7]) was 6%; in test [5] (setting [8]) it was 28%; in test [5] (at 50.0 µM), 27.2%; in test [6] (setting [7]), 6%; in test [6] (setting [8]) it was 7%; in test [6] (at 50.0 µM), 7.5%.
In the case of `Cc1cnc(Sc2c([N+](=O)[O-])ncn2C)nc1`, the growth inhibition in test [1] (setting [7]) was 3%; in test [1] (setting [8]), 8%; in test [1] (at 50.0 µM), 71.8% (active); in test [2] (setting [7]), 6%; in test [2] (setting [8]), 7%; in test [2] (at 50.0 µM), 98.2% (active). In addition, the growth inhibition in test [3] (setting [7]) was 3%; in test [3] (setting [8]), 9%; in test [3] (at 50.0 µM) it was 63.7%; in test [4] (setting [7]), 0%; in test [4] (setting [8]), 7%; in test [4] (at 50.0 µM) it was 41.5%. The growth inhibition in test [5] (setting [7]) is 1%; in test [5] (setting [8]), 4%; in test [5] (at 50.0 µM), 99.5% (active); in test [6] (setting [7]), -1%; in test [6] (setting [8]) it was 3%; in test [6] (at 50.0 µM), 80.1% (active).
As for `CCNC(=O)COc1ccc(Cl)cc1Cl`, the growth inhibition in test [1] (setting [7]) is -2%; in test [1] (setting [8]), 10%; in test [1] (at 50.0 µM) it was -17.6%; in test [2] (setting [7]), -10%; in test [2] (setting [8]), 2%; in test [2] (at 50.0 µM), -19.4%. Moreover, the growth inhibition in test [3] (setting [7]) was 0%; in test [3] (setting [8]) it was -6%; in test [3] (at 50.0 µM), -15.4%; in test [4] (setting [7]) it was 7%; in test [4] (setting [8]), 13%; in test [4] (at 50.0 µM), 38.8%. For the same molecule, the growth inhibition in test [5] (setting [7]) was -5%; in test [5] (setting [8]) it was -3%; in test [5] (at 50.0 µM), -29.4%; in test [6] (setting [7]) it was 8%; in test [6] (setting [8]), 2%; in test [6] (at 50.0 µM), -27.4%.
As to `O=C(c1ccc(Br)cc1)C1OC12C(=O)Nc1ccccc12` (configuration not stated), the growth inhibition was 46% in test [1] (setting [7]); 99% (active) in test [1] (setting [8]); 99.7% (active) in test [1] (at 50.0 µM); 99% (active) in test [2] (setting [7]); 99% (active) in test [2] (setting [8]); 99.7% (active) in test [2] (at 50.0 µM). Further, the growth inhibition was 84% (active) in test [3] (setting [7]); 100% (active) in test [3] (setting [8]); 99.7% (active) in test [3] (at 50.0 µM); 49% in test [4] (setting [7]); 99% (active) in test [4] (setting [8]); 99.1% (active) in test [4] (at 50.0 µM). For the same molecule, the growth inhibition in test [5] (setting [7]) was 99% (active); in test [5] (setting [8]) it was 99% (active); in test [5] (at 50.0 µM) it was 99.6% (active); in test [6] (setting [7]), 99% (active); in test [6] (setting [8]) it was 99% (active); in test [6] (at 50.0 µM), 99.5% (active).
As for `Oc1c(Br)ccc2cccnc12`, the growth inhibition in test [1] (setting [7]) is 26%; in test [1] (setting [8]), 99% (active); in test [1] (at 50.0 µM) it was 87.2% (active); in test [2] (setting [7]), 23%; in test [2] (setting [8]), 99% (active); in test [2] (at 50.0 µM), 91.2% (active). The growth inhibition in test [3] (setting [7]) was 4%; in test [3] (setting [8]) it was 99% (active); in test [3] (at 50.0 µM), 83.8% (active); in test [4] (setting [7]) it was 0%; in test [4] (setting [8]), 98% (active); in test [4] (at 50.0 µM), 88.6% (active). The growth inhibition in test [5] (setting [7]) was 1%; in test [5] (setting [8]) it was 99% (active); in test [5] (at 50.0 µM) it was 88.5% (active); in test [6] (setting [7]) it was 1%; in test [6] (setting [8]), 98% (active); in test [6] (at 50.0 µM), 82.3% (active).
For `O=c1c2cc3c(cc2c2cccc4c2n1CCC4)OCO3`, the growth inhibition in test [1] (setting [7]) is -1%; in test [1] (setting [8]), 44%; in test [1] (at 50.0 µM), 71.2% (active); in test [2] (setting [7]), 0%; in test [2] (setting [8]), 12%; in test [2] (at 50.0 µM) it was 23.4%. In addition, the growth inhibition in test [3] (setting [7]) is -4%; in test [3] (setting [8]), 13%; in test [3] (at 50.0 µM) it was 25.4%; in test [4] (setting [7]), -3%; in test [4] (setting [8]) it was 6%; in test [4] (at 50.0 µM), 42.4%. For the same molecule, the growth inhibition in test [5] (setting [7]) was 2%; in test [5] (setting [8]) it was 31%; in test [5] (at 50.0 µM), 20.4%; in test [6] (setting [7]), -2%; in test [6] (setting [8]), 15%; in test [6] (at 50.0 µM) it was 53.7%.
Regarding `COc1cc(C(c2cc3c(cc2O)OCO3)N2CCOCC2)ccc1O` (configuration not stated), the growth inhibition in test [1] (setting [7]) was 2%; in test [1] (setting [8]), 25%; in test [1] (at 50.0 µM), 44.8%; in test [2] (setting [7]), -4%; in test [2] (setting [8]), 46%; in test [2] (at 50.0 µM) it was 57.5%. The growth inhibition in test [3] (setting [7]) was -2%; in test [3] (setting [8]), 27%; in test [3] (at 50.0 µM) it was 73% (active); in test [4] (setting [7]), 1%; in test [4] (setting [8]), 3%; in test [4] (at 50.0 µM), 47.6%. In addition, the growth inhibition in test [5] (setting [7]) was -4%; in test [5] (setting [8]) it was 25%; in test [5] (at 50.0 µM) it was 42.9%; in test [6] (setting [7]) it was -5%; in test [6] (setting [8]), 34%; in test [6] (at 50.0 µM), 50.5%.
